Here are results for 15 compounds from PubChem BioAssay (Tox21).

The structures appear in SMILES notation. “And” between values parts separate entries of the source, which are not always exact repeats. Equal values may be shown once. Results filed as inconclusive are left out. A structure can be active in one record and inactive in another. The source made the active and inactive calls. Unless noted, the call rests on the fitted dose curve; in most records, active means well fitted curve in the direction sought with a large enough effect in the repeat runs; inconclusive means weak or mixed curves; inactive means no such curve, though single readings can be large; an effect the other way counts as inactive or inconclusive.

Test [1] has as its target Nuclear receptor ROR-gamma (Homo sapiens) (UniProt P51449). In words: qHTS assay to identify small molecule antagonists of the retinoid-related orphan receptor gamma (ROR-gamma) signaling pathway (AID 1159521; further: nearly all actives have a fitted effect of over 50% in size; further: potency means the concentration at half of the fitted maximal effect). The gist of the method:
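Tet-on RORγ CHO cells carrying a ROR response element–luciferase reporter were pretreated with compounds for 2 h, then induced with 1 uM (final) doxycycline hyclate for 16 h at 37 C. Antagonism was read as decreased ONE-Glo luminescence.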
(In qHTS, concentration-response curves come from the screen itself.)

Test [2] is described as follows: qHTS assay to identify small molecule agonists of the AP-1 signaling pathway - cell viability counter screen (AID 1159525; calls by dose curve; further: nearly all actives have a fitted effect of over 55% in size; further: potency means the concentration at half of the fitted maximal effect). The method, boiled down:
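Luminescent ATP readout (Cell Titer Glo, 30 min RT), normalised to DMSO and tetra n-octyl ammonium bromide controls. Cells were ME-180 AP-1-bla in 0.5% dialyzed FBS Opti-MEM, with a 5 h, 37 °C compound exposure.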

A short description of test [3]: qHTS assay to identify small molecule agonists of the AP-1 signaling pathway (AID 1159526; calls by dose curve).
Test [4] in a line: qHTS assay to identify small molecule agonists of the RXR signaling pathway - cell viability counter screen (AID 1159529). Further: nearly all actives have a fitted effect of over 50% in size. Further: potency means the concentration at half of the fitted maximal effect. The method, boiled down: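 RXR-alpha-UAS-bla HEK 293T cells in medium with 2% charcoal-stripped FBS were preincubated 5 hr, then exposed to compounds for 16 hr at 37 C. Viability was read as CellTiter-Glo luminescence after 30 min at room temperature.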
A short description of test [5]: qHTS assay to identify small molecule antagonists of the retinoid-related orphan receptor gamma (ROR-gamma) signaling pathway - cell viability counter screen (AID 1159520). Further: nearly all actives have a fitted effect of over 50% in size. Further: potency means the concentration at half of the fitted maximal effect. The gist of the method: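 Cytotoxicity was read from cellular ATP (CellTiter-Glo luminescence) after 16 hr at 37 C with 1 uM doxycycline induction. The inducer was added 2 hr after compound transfer to Tet-on ROR gamma CHO cells.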

Test [6] can be described thus: qHTS assay to identify small molecule agonists of the peroxisome proliferator-activated receptor delta (PPARd) signaling pathway - cell viability counter screen (AID 743211). Further: potency means the concentration at half of the fitted maximal effect; nearly all actives have a fitted effect of over 55% in size. The method, boiled down:
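PPARd-bla HEK293H cells (UAS-beta-lactamase reporter) were treated with compounds for 17 h at 37 C. Viability was then read in the same wells by CellTiter-Glo luminescence after 30 min at room temperature.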

A short description of test [7]: qHTS assay to identify small molecule antagonists of the peroxisome proliferator-activated receptor delta (PPARd) signaling pathway - cell viability counter screen (AID 743213). Further: potency means the concentration at half of the fitted maximal effect; nearly all actives have a fitted effect of over 50% in size. The method, boiled down:
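CellTiter-Glo was added to PPARd-bla HEK293H wells following 17 h compound treatment in the presence of 300 nM L165041. Luminescence was recorded after 30 min at room temperature.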

Test [8] can be described thus: qHTS assay to identify small molecule agonists of the farnesoid-X-receptor (FXR) signaling pathway - cell viability counter screen (AID 743218). Further: potency means the concentration at half of the fitted maximal effect; nearly all actives have a fitted effect of over 45% in size. The gist of the method:
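Cytotoxicity counter-screen run in parallel, same wells: FXR-UAS-bla HEK 293T cells dosed 16 h at 37 C, viability read by CellTiter-Glo luminescence after 30 min at room temperature.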

Test [9] addresses Bile acid receptor (Homo sapiens) (UniProt Q96RI1). Kind of test: qHTS assay to identify small molecule agonists of the farnesoid-X-receptor (FXR) signaling pathway (AID 743220; active means well fitted activation curve with a large enough effect in the signal ratio in the repeat runs, not every such curve was filed as active; the % refers to the signal ratio). The gist of the method:
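Beta-lactamase reporter under UAS control in GeneBLAzer FXR HEK 293T cells (5000/well) measured with LiveBLAzer FRET substrate after 2 h at room temperature. Compound exposure lasted 16 h at 37C.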

A short description of test [10]: qHTS assay to identify small molecule agonists of the vitamin D receptor (VDR) signaling pathway - cell viability counter screen (AID 743224). The gist of the method: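 Viability is measured in the same wells as the VDR-bla reporter assay: after 16 h compound treatment and 2 h substrate loading, CellTiter-Glo is added and luminescence read 30 min later.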
Test [11] is described as follows: qHTS assay to identify small molecule antagonists of the vitamin D receptor (VDR) signaling pathway - cell viability counter screen (AID 743225). The method, boiled down: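 VDR-bla HEK 293T cells, 4 h pre-incubation at 37C, then compound plus 1-alpha,25-dihydroxyvitamin D3 (3 nM final) for 16 h. After the beta-lactamase FRET read, CellTiter-Glo was added to the same wells; luminescence after 30 min at room temperature.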

Test [12] deals with Retinoic acid receptor RXR-alpha (Homo sapiens) (UniProt P19793). In words: qHTS assay to identify small molecule agonists of the RXR signaling pathway (AID 1159527; calls by dose curve; further: nearly all actives have a fitted effect of over 35% in size). The method, boiled down:
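GeneBLAzer RXR-alpha-UAS-bla HEK 293T cells in medium with 2% charcoal-stripped FBS, pre-incubated 5 hr at 37 C, then exposed to compounds 16 hr. Beta-lactamase reporter read by FRET substrate, 2 hr room temperature, 460/530 nm emission.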

Test [13] has as its target Bile acid receptor (Homo sapiens) (UniProt Q96RI1). Kind of test: qHTS assay to identify small molecule antagonists of the farnesoid-X-receptor (FXR) signaling pathway (AID 743217; active means well fitted inhibition curve with a large enough effect in the signal ratio in the repeat runs, not every such curve was filed as active; the % refers to the signal ratio; further: potency means the concentration at half of the fitted maximal effect). The method, boiled down: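 Antagonist mode against 50 uM (final) chenodeoxycholic acid stimulation in FXR-bla HEK 293T cells, 16 h at 37 °C. Inhibition detected as reduced beta-lactamase activity via LiveBLAzer B/G FRET fluorescence after 2 h at room temperature.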

Test [14] in a line: qHTS assay to identify small molecule antagonists of the farnesoid-X-receptor (FXR) signaling pathway - cell viability counter screen (AID 743221; active means well fitted cell-killing curve with a large enough effect in the repeat runs, not every such curve was filed as active). The method, boiled down: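 FXR-UAS-bla HEK 293T cells were treated with test compounds plus chenodeoxycholic acid (50 uM final) for 16 h at 37 C. Cell viability in the same wells was then read as CellTiter-Glo luminescence after 30 min at room temperature.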

Chain of Retinoic acid receptor RXR-alpha (Homo sapiens) (P19793 whole entry, looked up): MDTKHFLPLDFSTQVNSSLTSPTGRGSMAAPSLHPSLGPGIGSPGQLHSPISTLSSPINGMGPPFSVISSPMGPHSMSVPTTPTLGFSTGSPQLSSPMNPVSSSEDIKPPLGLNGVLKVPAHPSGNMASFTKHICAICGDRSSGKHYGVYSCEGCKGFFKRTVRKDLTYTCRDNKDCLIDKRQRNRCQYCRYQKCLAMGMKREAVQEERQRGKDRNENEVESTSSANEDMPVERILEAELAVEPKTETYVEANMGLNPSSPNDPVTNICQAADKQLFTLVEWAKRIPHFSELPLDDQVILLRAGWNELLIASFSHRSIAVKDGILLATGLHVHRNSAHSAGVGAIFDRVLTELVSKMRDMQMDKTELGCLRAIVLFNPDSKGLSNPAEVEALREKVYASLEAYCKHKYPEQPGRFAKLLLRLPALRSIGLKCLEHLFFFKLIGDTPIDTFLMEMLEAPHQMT
Chain of Bile acid receptor (Homo sapiens) (Q96RI1 whole entry, looked up): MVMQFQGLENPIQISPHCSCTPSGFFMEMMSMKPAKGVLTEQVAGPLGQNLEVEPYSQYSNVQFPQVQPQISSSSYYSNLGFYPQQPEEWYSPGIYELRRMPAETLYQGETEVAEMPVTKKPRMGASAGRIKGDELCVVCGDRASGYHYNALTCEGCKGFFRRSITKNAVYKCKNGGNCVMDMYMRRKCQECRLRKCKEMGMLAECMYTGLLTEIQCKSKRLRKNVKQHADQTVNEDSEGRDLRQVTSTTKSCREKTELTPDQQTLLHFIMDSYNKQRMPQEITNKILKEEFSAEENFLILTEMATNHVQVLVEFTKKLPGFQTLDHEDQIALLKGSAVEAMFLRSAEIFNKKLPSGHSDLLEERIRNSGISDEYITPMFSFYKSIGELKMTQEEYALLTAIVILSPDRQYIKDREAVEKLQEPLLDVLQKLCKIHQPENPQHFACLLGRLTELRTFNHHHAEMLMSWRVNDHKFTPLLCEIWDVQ

As for `CCOC(/C=C(\C)CCC=C(C)C)OCC`, the Potency entry in test [1], in test [2], in [3] and in test [4] was “inactive” throughout.
As for `O=C1OC(=O)c2ccc3c4c(ccc1c24)C(=O)OC3=O`, the Potency result in test [5], in test [2], in test [3] and in test [4] was “inactive” in each case.
With `C[C@H]1O[C@@H](O[C@H]2[C@@H](O)C[C@H](O[C@H]3[C@@H](O)C[C@H](O[C@H]4CC[C@@]5(C)[C@H](CC[C@@H]6[C@@H]5C[C@@H](O)[C@]5(C)[C@@H](C7=CC(=O)OC7)CC[C@]65O)C4)O[C@@H]3C)O[C@@H]2C)C[C@H](O)[C@@H]1O`, the Potency was 38.5 nM (active) in test [6]; 24.6 nM (active) and 13.6 nM (active) in test [7]; 24.6 nM (active) and 12.2 nM (active) in test [8]; 17.4 nM (active) in test [10]; 21.9 nM (active) and 13.6 nM (active) in test [11]; 30.7 µM (active) and inactive in test [5]. Besides, the Potency in test [1] is 4.33 µM (active) and 8.54 µM (active). For the same compound, the Potency entry in test [9] and in test [3] was “inactive” in each case.
As to `CCc1c(C(=O)O)c(=O)cnn1-c1ccc(Cl)cc1`, the Potency entry in test [5], in test [2], in [3] and in test [4] was “inactive” each time.
On to `CC1=CCC(=O)O1`, for which the Potency entry in test [5], in test [2], in test [3], in test [12] and in test [4] was “inactive” each time.
For `CC1(C)C(=O)N(CO)C(=O)N1CO`, the Potency result in test [5], in test [2], in test [3], in test [12] and in [4] was “inactive” throughout.
As to `CCCC(=O)OCC(COC(=O)CCC)OC(=O)CCC`, the Potency entry in test [5], in test [2], in test [3], in test [12] and in [4] was “inactive” each time.
Consider `Cn1cccc1`, for which the Potency result in test [5], in test [2], in test [3], in [12] and in test [4] was “inactive” in each case.
Take `CCCCCCCCCCCCOC(=O)c1cc(O)c(O)c(O)c1`: the Potency in test [6] is 34.5 µM (active) and 43.6 µM (active); in [7], 34.5 µM (active) and 54.9 µM (active); in test [13] it was 54.9 µM (active); in test [8] it was 43.5 µM (active); in test [14], 38.7 µM (active) and 19.5 µM (active); in test [10], 27.4 µM (active) and 21.9 µM (active). In addition, the Potency in [11] is 43.5 µM (active) and 24.5 µM (active); in test [5] it was 2.42 µM (active) and 4.86 µM (active); in test [1], 2.16 µM (active) and 2.17 µM (active); in test [2], 43.5 µM (active) and 38.9 µM (active); in test [4], 27.4 µM (active) and 34.7 µM (active).
As for `CC1CNCC(C)O1` (stereo not given), the Potency entry in [5], in test [1], in test [2], in test [3] and in test [4] was “inactive” each time.
On to `O=CC1CC1`, for which the Potency entry in [1], in test [2], in test [3], in test [12] and in test [4] was “inactive” in each case.
In the case of `CC(C)=CC1CC(C)CCO1` (stereo not given), the Potency result in [1], in [2], in [3], in test [12] and in test [4] was “inactive” in each case.
With `CC(C)(C)c1cc(CCC(=O)NCCCCCCNC(=O)CCc2cc(C(C)(C)C)c(O)c(C(C)(C)C)c2)cc(C(C)(C)C)c1O`, the Potency result in [5], in test [2], in test [3] and in test [4] was “inactive” each time.
For the compound `CCOC(=O)CN`, the Potency result in test [5], in test [2], in test [3], in [12] and in test [4] was “inactive” each time.
On to `Clc1cccnc1`, for which the Potency result in [5], in test [2], in [3] and in test [4] was “inactive” in each case.
